An excerpt weighted towards active compounds, which were near 0.7% of everything screened.
PINK1 expr mod = modulators of PINK1 expression; actives 0.2% (n = 410,000); PINK1 immunofluorescence, high-content cytometry, 24 h; Potency, µM (highest dose often 76.6 µM), inactives show at the top dose activation (PINK1 increase), actives largely listed as activators; AID 624263; active = well fitted activation curve with a large enough effect; inconclusive = small, poorly fitted or top-dose-only effect; cell line not stated here; also: % of control where 0% means no effect; nearly all actives have a fitted effect of over 65% in size
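PINK1 protein level read as immunofluorescence by microplate cytometer in a fixed, stained stable cell line after 24 h exposure to five compound concentrations, with CCCP as control.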
GLS inh = glutaminase GLS (human) inhibition; AID 624170; Potency, µM (titrated, usually from 45.5 µM), without a hit: at the highest dose activity change, negative = inhibition, actives largely listed as inhibitors; actives 0.21% (n = 410,000); GLS enzymatic activity, qHTS titration; also: % is scaled to controls: 0 for no effect and ±100 for the full control effect
Target sequence (O94925 whole entry, looked up): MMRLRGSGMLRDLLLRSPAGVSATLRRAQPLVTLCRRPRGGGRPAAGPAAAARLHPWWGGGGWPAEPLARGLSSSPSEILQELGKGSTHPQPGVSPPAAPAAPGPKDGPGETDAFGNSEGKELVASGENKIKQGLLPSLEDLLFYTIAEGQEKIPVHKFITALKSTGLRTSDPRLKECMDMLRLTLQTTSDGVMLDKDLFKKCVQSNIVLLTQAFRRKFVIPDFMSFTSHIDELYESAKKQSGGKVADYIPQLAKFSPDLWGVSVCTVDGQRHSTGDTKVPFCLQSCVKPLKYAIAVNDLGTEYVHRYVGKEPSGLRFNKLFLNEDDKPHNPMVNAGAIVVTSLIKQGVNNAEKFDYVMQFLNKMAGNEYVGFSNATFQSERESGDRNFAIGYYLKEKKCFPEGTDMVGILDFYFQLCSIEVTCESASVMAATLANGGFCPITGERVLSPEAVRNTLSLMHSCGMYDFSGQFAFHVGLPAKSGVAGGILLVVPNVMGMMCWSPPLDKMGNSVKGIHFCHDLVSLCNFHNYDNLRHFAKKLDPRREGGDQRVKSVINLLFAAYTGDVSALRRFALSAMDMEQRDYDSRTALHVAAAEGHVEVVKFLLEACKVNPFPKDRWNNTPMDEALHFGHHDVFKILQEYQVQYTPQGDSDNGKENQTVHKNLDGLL
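hKGA in 45 mM KH2PO4 pH 8.2, 0.02% Tween-20 with pin-transferred compounds; 1 mM L-glutamine (stock) plus glutamate oxidase/HRP/Amplex Red coupling added. Fluorescence read initially and after 30 min at RT.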
Vif-APOBEC3G blk = blocks the Vif interaction with human APOBEC3G. Potency, µM (series often up to 46.1 µM), for inactives: at the top dose activity, negative = active, most hits filed as inhibitors. HeLa A3G-eYFP + Vif (tagged APOBEC3G with the HIV-1 protein that degrades it), YFP fluorescence, overnight. actives 0.076% (n = 410,000). Q9HC16; also: % is scaled to controls: 0 for no effect and ±100 for the full control effect; nearly all actives have a fitted effect of over 60% in size
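HeLa cells stably expressing Vif and C-terminally eYFP-tagged A3G, seeded overnight at 37 deg C, then exposed to compound by pintool overnight at 37 deg C. Rise in yellow fluorescence (Ex 488/Em 500-530, Acumen) marks blocked Vif-driven A3G degradation.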
Epigenetic derep = epigenetic control regulation, reporter derepression. murine LDR cells, GFP reporter derepression, 30 h. AID 1865. actives 0.2% (n = 280,000). Potency, µM (top dose mostly 53.9 µM), without a hit: at the highest dose GFP activation, most hits filed as activators; also: % of control where 0% means no effect; nearly all actives have a fitted effect of over 60% in size
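GFP-positive cell count by laser-scanning cytometry (objects 20–120 um) after 30 h, 37 C compound exposure of murine LDR cells; reporter is CMV-GFP integrated at a silenced locus, inducible by HDAC or DNMT inhibitors.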
Vif-A3F inh = inhibitors of Vif-A3F interaction. HeLa A3F-eYFP + Vif (tagged APOBEC3F with the HIV-1 protein that degrades it), YFP fluorescence increase. Potency, µM (doses to about 46.1 µM), inactives show top-dose activity, negative = active. actives 0.2% (n = 390,000); also: % of control where 0% means no effect; nearly all actives have a fitted effect of over 65% in size
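HeLa cells stably expressing Vif plus C-terminally eYFP-tagged A3F were seeded, incubated overnight at 37 deg C, dosed with compound, incubated overnight again at 37 deg C. Yellow fluorescence (Ex 488/Em 500-530) reported blocked Vif-mediated A3F-eYFP degradation.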
* = called active by the depositor; ? = inconclusive; · = no result given; ! = a repeat was not active; [ ] = another dose, or the depositor's remark. Unless noted, calls follow the shape of the dose curve; as a rule, active = well fitted curve in the direction sought with a large enough effect; inconclusive = small, poorly fitted or top-dose-only effect, or another doubt; inactive = no such curve, though single readings can be large; an effect the other way counts as inactive or inconclusive. Potency is read from the fitted curve at half-maximal effect.

SMILES	PINK1 expr mod	GLS inh	Vif-APOBEC3G blk	Epigenetic derep	Vif-A3F inh
COc1cc(/C=C2\CC(C(C)(C)C)C/C(=C\c3cc(OC)c(OC)c(OC)c3)C2=O)cc(OC)c1OC (stereo not drawn)	0%	8%	8.9µM*	·	?
CSc1nc(N2CCN(CCO)CC2)c2sc3nc(-c4ccco4)c4c(c3c2n1)CCC4	·	·	·	-4%	·
CCn1c(-c2ccccc2F)nc2cc(C(=O)NCc3ccc(C)o3)cc(NC(C)=O)c21	0%	·	·	·	·
O=C(OCC12CC3CC(CC(C3)C1)C2)c1ccc(NCc2cc(O)ccc2O)cc1	-2%	15%	-15%	·	22µM*
COc1ccc(S(=O)(=O)Oc2ccc3ccccc3c2)cc1	4%	4%	?	2%	-17%
O=S(=O)(c1ccc(NC(=S)N2CCN(c3ccc(O)cc3)CC2)cc1)N1CCOCC1	1%	7.1µM*	-2%	-1%	-8%
Cc1oc(-c2cccc(NC(=O)c3ccccn3)c2)nc1CNC(=O)C#Cc1ccccc1	0%	·	·	·	·
Cc1ccc(S(=O)(=O)/C(C#N)=C/c2c(Oc3ccc(Cl)cc3)nc3c(C)cccn3c2=O)cc1	·	·	·	2%	·
NS(=O)(=O)c1cccc(NC(=O)Cn2cnc3ccccc3c2=O)c1	11µM*	18%	1%	-1%	-17%
COc1ccc(OC)c(/C=C/c2nc3ccccc3nc2C)c1	·	·	-23%	·	·
COc1ccc(C2=CC3=C(Br)C(=O)C(C)(OC(=O)c4ccc(Cl)nc4)C(=O)C3=CO2)cc1 (stereo not drawn)	14µM*	-29%	0%	-1%	-3%
N#Cc1ccc(-c2cccs2)nc1SCC(=O)Nc1cccc(C(F)(F)F)c1	6%	-8%	-14%	3%	-21%
O=C(Nc1ccc(N2CCCC2)cc1)c1cccc(F)c1	9%	2%	?	1%	-7%
COc1ccc2oc(=O)c(-c3nc4ccc(C)cc4[nH]3)cc2c1	4%	-18%	?	11µM*	?
CCOc1ccccc1NC(=O)C(C)Sc1nc(-c2ccccc2)c(C#N)c(=O)[nH]1 (stereo not drawn)	1%	2%	3%	-2%	-6%
CC(=O)c1ccc(NC(=O)CCCN2C(=O)/C(=C/C(C)=C/c3ccccc3)SC2=S)cc1	22µM*	3%	-6%	1%	-10%
Cc1cccc(C)c1Nc1nc2ccccc2nc1NS(=O)(=O)c1ccccc1	-1%	3%	-15%	1%	11µM*
Nn1c(SCC(=O)Nc2ccccc2)nnc1C1CCCCC1	-1%	9%	-3%	·	7%
CCC(NC(=S)NCc1ccc(F)cc1)c1ccc(C(C)C)cc1 (stereo not drawn)	16µM*	-9%	3%	·	-25%
N#C/C(=C/c1ccc(N2CCOCC2)o1)c1ccc(Br)cc1	?	0%	?	4µM*	·
COc1ccc(-c2ccc3c(c2)S(=O)(=O)c2cccc(C(=O)NCc4cccc(OC(F)(F)F)c4)c2C3=O)cc1OC	4.5µM*	1%	?	·	?
Cc1cc(/C=C2/C(=O)N(C)C(=S)N2C)ccc1N1CCCC1	?	15%	?	?	?
c1csc(CNc2nc(CN3CCCC(c4nc5ccccc5o4)C3)nc3ccccc23)c1 (stereo not drawn)	-1%	·	·	·	·
FC(F)(F)c1cccc(N2CCN(C(=S)NC3CCCCC3)CC2)c1	32µM*	1%	2%	-1%	-24%
O=C(Cn1c(=O)n(-c2ccccc2)c(=O)c2ccc(C(=O)NCc3ccc4c(c3)OCO4)cc21)Nc1ccc(Br)cc1	-1%	0%	-1%	16µM*	0%
O=C([C@@H]1C[C@@H](Sc2nc3ccccc3[nH]2)CN1Cc1ccc(C(F)(F)F)cc1)N1CCN(c2ccccc2F)CC1	2%	·	·	·	·
Cn1c(N2CCOCC2)nc2c1c(=O)n(Cc1ccc(Cl)cc1)c(=O)n2C	21%[38.3 µM]	13µM*	-1%	·	-5%
Cc1cccc(CNC(=O)c2cnn(-c3nccc(-c4cc5ccccc5o4)n3)c2C2CC2)n1	5%	·	·	·	·
N#C/C(=C\N1CCN(Cc2ccc3c(c2)OCO3)CC1)c1nc2ccccc2s1	?	-2%	?	?	28µM*
